S1P2 ag = agonists of human S1P2 receptor. S1P2-expressing cell line, agonist reporter read-out. activation, % at 4.5 µM. 97,000 tested, 0.46% active. AID 729; in the data active = activation above about 16%
Target sequence (O95136 whole entry, looked up): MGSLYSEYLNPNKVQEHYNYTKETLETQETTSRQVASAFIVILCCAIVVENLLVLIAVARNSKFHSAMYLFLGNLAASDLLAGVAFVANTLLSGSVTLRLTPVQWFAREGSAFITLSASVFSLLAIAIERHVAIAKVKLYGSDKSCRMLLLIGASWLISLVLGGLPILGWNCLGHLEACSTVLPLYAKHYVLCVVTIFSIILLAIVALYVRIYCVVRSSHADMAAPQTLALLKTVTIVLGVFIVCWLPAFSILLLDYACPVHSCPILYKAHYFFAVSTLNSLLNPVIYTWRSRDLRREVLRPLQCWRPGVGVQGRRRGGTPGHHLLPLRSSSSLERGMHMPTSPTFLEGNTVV
GALR2 antag = blocks the human galanin receptor 2; 140,000 tested, 0.39% active; GALR2-expressing cells, antagonist mode; O43603; inhibition, % at 4 µM; AID 828; in the data active = inhibition above about 27%;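 note: cells stimulated with galanin 1-16 at roughly its EC80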
GALR2 ag = GALR2 (human) receptor agonism. O43603. GALR2-expressing cells, agonist activation read-out. activation, % (no concentration beside the values). 140,000 tested, 0.48% active. AID 803; in the data active = activation above about 5%, passing the limit was not always enough
S1P2 blocker = antagonists of human S1P2 receptor. O95136. cell-based S1P2 antagonist assay, inhibition at 5 uM. inhibition, % at 5 µM. 97,000 tested, 0.21% active; in the data active = inhibition above about 45%;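 note: CRE beta-lactamase reporter cells expressing human S1P2 stimulated with S1P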
Hits are given with their value; 0 = inactive; - = no result given. Most compounds without a hit are left out; they make up all but 1.2% or so of the library.

SMILES | S1P2 ag | GALR2 antag | GALR2 ag | S1P2 blocker
Cc1c(C(=O)OCC(=O)c2c(N)n(CC(C)C)c(=O)n(C)c2=O)oc2ccccc12 | 0 | 0 | 0 | 0
Cc1ccc(/C=C2\CCC3=C2OC(N)=C(C#N)C3c2ccc(C)cc2)cc1 (stereo unspecified) | 17 | 0 | 12 | 0
CCNC(=O)COC(=O)c1csc2c1CCCC2 | - | 0 | 0 | -
CCNc1nc(NCC)n2c(SCc3ccc(F)cc3)nnc2n1 | 0 | 0 | 0 | 0
COc1ccc(NC(=O)CSc2ccc3ccccc3c2)cc1S(=O)(=O)N1CCCCC1 | - | 0 | 0 | -
N=c1c2c(-c3ccccc3)c(-c3ccccc3)n(Cc3ccccc3)c2ncn1CCCn1ccnc1 | 0 | 0 | 0 | 0
CCNc1nc(NCC)n2c(SCc3nc4ccccc4c(=O)[nH]3)nnc2n1 | 43 | 0 | 0 | 0
CC(OC(=O)c1ccc2c(=O)n3c(nc2c1)CCCCC3)C(=O)Nc1ncc(Cl)cc1Cl (stereo unspecified) | - | 0 | 0 | -
N#CC1=C(N)OC2=C(CCc3ccccc32)C1c1ccccc1 (stereo unspecified) | - | 0 | 5.0 | -
CCc1ccc2[nH]c(=O)c(CN(Cc3ccc4c(c3)OCO4)Cc3nnnn3C3CCCC3)cc2c1 | 24 | 0 | 0 | 0
Cc1c(NC(=O)c2cc(-n3cnnc3)ccc2Cl)cccc1-c1nc2ccccc2o1 | 0 | 0 | 0 | 56
N#CC(c1ccc(Cl)cc1)c1ccc2c(C(F)(F)F)cc(C(F)(F)F)nc2n1 (stereo unspecified) | 0 | 0 | 0 | 69
CC(=O)NCCn1c(SCc2cc(=O)n3cc(Cl)ccc3n2)nc2ccccc2c1=O | 22 | 0 | 0 | 0
CCCOC(=O)c1[nH]c2c(c1C)C(=O)CC(c1ccc(OC)c(OC)c1)C2 (stereo unspecified) | - | 0 | 5.2 | -
Cn1c(=O)[nH]c(=O)c2[nH]c(N(Cc3ccccc3)Cc3ccccc3)nc21 | 0 | 0 | 0 | 56
CC1CC(C)CN(c2cc(=O)n(Cc3ccc(F)cc3)c(=O)[nH]2)C1 (stereo unspecified) | 0 | 0 | 0 | 0
COc1ccccc1CNC(=O)c1cn(C)c(=O)c2cc(OC)c(OC)cc12 | 0 | 0 | 0 | 0
O=C(Nc1ccc(-c2nc3ccccc3o2)c(O)c1)c1cc(-n2cnnc2)ccc1Cl | 0 | 0 | 0 | 0
CCCCCCn1c(SCC(=O)c2c(N)n(C)c(=O)n(C)c2=O)nc2ccccc21 | 0 | 0 | 0 | 0
CC1CC(C)(C)N(C(=O)CSc2ccc(-c3ccc(F)cc3)nn2)c2ccccc21 (stereo unspecified) | 0 | 0 | 0 | 0
Cn1c(=O)[nH]c(=O)c2c1nc(N(CCO)Cc1ccccc1)n2CCCc1ccccc1 | 0 | 0 | 0 | 0
O=S(=O)(NC1CCCCCC1)c1ccc(Br)s1 | 0 | 0 | 0 | 0
COc1ccc(NC(=O)/C(C#N)=C\C=C\c2ccco2)cc1 | - | 0 | 0 | -
CCOC(=O)c1sc2nc(C3CC3)cc(-c3ccc(F)cc3)c2c1N | 38 | 0 | 0 | 0
CC(=O)c1cccc(NS(=O)(=O)c2ccc(N/C=C/C(=O)c3ccc(F)cc3)cc2)c1 | - | 0 | 0 | -
SMILES | S1P2 ag | GALR2 antag | GALR2 ag | S1P2 blocker
Cn1cnnc1SCc1ccc(C(=O)O)cc1 | 0 | 0 | 0 | 0
Cc1ccc2nc(-c3ccc(NC(=O)CN4C(=O)NC(C)(c5ccc(OC(F)F)cc5)C4=O)cc3)sc2c1 (stereo unspecified) | - | 0 | 0 | -
O=C(c1ccc(-c2cc3ccccc3oc2=O)cc1)N1CCN(c2ccc(Cl)cc2[N+](=O)[O-])CC1 | - | 0 | 0 | -
CCOC(=O)c1sc2nc(C3CC3)cc(-c3ccc(OC)cc3)c2c1N | 0 | 0 | 0 | 0
CCCCCOC(=O)c1[nH]c2c(c1C)C(=O)CC(c1ccco1)C2 (stereo unspecified) | - | 35 | 0 | -
CCCCn1nc(NC(=O)c2cccs2)c2cc3cc(OC)ccc3nc21 | 0 | 0 | 6.8 | 0
O=C(Nc1ccncc1)Nc1ccccn1 | 0 | 0 | 0 | 0
Cc1sc2nc(SCc3nc4ccccc4[nH]3)n(Cc3ccco3)c(=O)c2c1C | 17 | 0 | 0 | 0
CC(C)(C)OC(=O)N[C@@H](Cc1ccccc1)c1nnc(S(=O)(=O)Cc2ccccc2)o1 | 0 | 35 | 0 | 0
CC(=O)c1cccc(NS(=O)(=O)c2ccc(N/C=C\C(=O)c3ccc(C)cc3)cc2)c1 | 0 | 0 | 0 | 67
CC(C)c1ccc2[nH]c(O)c(N=NC(=O)c3ccc(CSc4nncn4C)cc3)c2c1 | - | 0 | 5.1 | -
O=C(NC(=O)c1cccc(OC(F)(F)C(F)F)c1)OC1CCS(=O)(=O)C1 (stereo unspecified) | - | 0 | 5.7 | -
CCOC(=O)c1[nH]c2c(c1C)C(=O)CC(c1ccc(F)cc1)C2 (stereo unspecified) | - | 0 | 0 | -
Cc1nnnn1CC(=O)Nc1ccccc1[N+](=O)[O-] | - | 0 | 0 | -
CCCCCCCN=CC1=C(O)CC(c2ccccc2)CC1=O (stereo unspecified) | - | 0 | 0 | -
CCOC(=O)c1[nH]c2c(c1C)C(=O)CC(c1ccc(OCC)c(OC)c1)C2 (stereo unspecified) | 0 | 0 | 0 | 0
COc1cccc(NC(=O)c2cn(C)c(=O)c3cc(OC)c(OC)cc23)c1 | 28 | 0 | 0 | 0
CCc1ccc2c(c1)c1nnc(NN)nc1n2CC | - | 0 | 0 | -
CC(C)Cn1c(N)c(C(=O)COC(=O)c2ccc3ccccc3n2)c(=O)n(C)c1=O | 22 | 0 | 0 | 0
Cc1sc2nc(SCc3ccccc3)n(Cc3ccco3)c(=O)c2c1C | 0 | 0 | 0 | 0
COc1cc(/C=N/Nc2ccc3ccccc3c2)ccc1OC(=O)c1ccco1 | - | 0 | 0 | -
COc1ccc(Nc2nc(Nc3ccc(OC)cc3)nc(-n3[nH]c(=O)c(C)c3C)n2)cc1 | 0 | 0 | 73 | 0
Cc1sc(NC(=S)NC(=O)C2CCCCC2)c(C(N)=O)c1C | - | 0 | 0 | -
CC(NC(=O)CCCCCCN1C(=O)c2ccccc2C1=O)c1ccc2c(c1)CCCC2 (stereo unspecified) | - | 0 | 0 | -
O=C(Nc1ccccn1)Nc1cccs1 | 133 | 0 | 0 | 0
SMILES | S1P2 ag | GALR2 antag | GALR2 ag | S1P2 blocker
C=CCn1c(SCC(=O)NC(=O)NCc2ccco2)nc2sc(C)c(C)c2c1=O | 0 | 0 | 6.2 | 0
Cc1ccc(S(=O)(=O)N/N=C/c2cc(Br)c(C)o2)cc1 | 27 | 0 | 0 | 0
Cc1cc(C)cc(COn2ccnc2)c1 | 0 | 0 | 0 | 0
CC(C)Cn1c(SCc2nc3ccccc3c(=O)[nH]2)nc2ccccc2c1=O | 0 | 0 | 0 | 0
O=C(CSC1=NCCS1)Nc1ccnc2ccccc12 | - | 35 | 0 | -
N=c1c2c(-c3ccccc3)c(-c3ccccc3)n(Cc3ccco3)c2ncn1Cc1ccco1 | - | 0 | 5.2 | -
CC1=NN(C(=O)c2ccc(Cn3nc(C)cc3C)o2)C(O)(C(F)(F)F)C1 (stereo unspecified) | 0 | 0 | 0 | 0
CCCCCNC(=O)N[C@H](C(=O)O)C(C)C | - | 0 | 0 | -
CCCn1nc(NC(=O)c2cccs2)c2cc3ccccc3nc21 | 0 | 0 | 0 | 0
CCCn1c(N)c(C(=O)CSc2nc3ccccc3n2CCC#N)c(=O)n(C)c1=O | 26 | 0 | 0 | 0
Cc1ccc(S(=O)(=O)N/N=C/c2cccc([N+](=O)[O-])c2)cc1 | - | 0 | 0 | -
CCc1ccc(N2C(=O)CC(N3CCC(C(=O)OC)CC3)C2=O)cc1 (stereo unspecified) | 27 | 0 | 0 | 0
Cc1ccc(C(=O)N[C@H](C(=O)OCc2cc(=O)oc3cc(C)ccc23)C(C)C)cc1 | - | 0 | 0 | -

Screens: PubChem, The Scripps Research Institute Molecular Screening Center
